Activity calls are given as the source filed them.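 Rule for the calls: active = calcium response above 60% of the acetylcholine maximum at human M5, as a positive modulator; inactive = the rest.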
Target: Muscarinic acetylcholine receptor M5 (Homo sapiens) (UniProt P08912)
Assay: M5 muscarinic receptor positive allosteric modulators, cell-based, single concentration, CHO-K1 hM5, calcium flux (AID 743100)
Details: CHO-K1 hM5, Fluo-4 calcium flux, ACh EC20, hits give high values; at 10 µM unless noted

Chain of Muscarinic acetylcholine receptor M5 (Homo sapiens) (P08912 whole entry, looked up): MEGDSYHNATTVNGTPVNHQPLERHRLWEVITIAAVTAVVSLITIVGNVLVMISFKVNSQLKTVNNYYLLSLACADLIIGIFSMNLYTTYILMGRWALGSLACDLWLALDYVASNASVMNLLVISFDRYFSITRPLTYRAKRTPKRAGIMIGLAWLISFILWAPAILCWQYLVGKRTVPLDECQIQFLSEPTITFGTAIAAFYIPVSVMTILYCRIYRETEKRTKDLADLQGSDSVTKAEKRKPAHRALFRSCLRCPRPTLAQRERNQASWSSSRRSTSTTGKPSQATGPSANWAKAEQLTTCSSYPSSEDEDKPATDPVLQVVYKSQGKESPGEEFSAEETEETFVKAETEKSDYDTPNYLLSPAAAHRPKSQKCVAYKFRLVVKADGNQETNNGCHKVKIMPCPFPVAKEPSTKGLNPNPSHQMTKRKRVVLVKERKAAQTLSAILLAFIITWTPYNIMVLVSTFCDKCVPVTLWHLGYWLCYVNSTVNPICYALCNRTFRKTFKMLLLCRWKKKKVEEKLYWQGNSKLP

% ACh max response, inactive:
CCN(Cc1ccccc1)C(=O)C1CCN(S(=O)(=O)c2ccccc2C#N)CC1 24% [at 30 µM], CCN(Cc1ccncc1)C(=O)C1CCN(S(=O)(=O)c2ccc3cn[nH]c3c2)CC1 22.4%, CC(=O)N(Cc1ccccc1)CC1CCN(S(=O)(=O)c2ccc3c(c2)OCCO3)CC1 7.56%, CCN(Cc1ccccc1)C(=O)C1CCNCC1 14.9% [at 30 µM], CCN(Cc1ccccc1)C(=O)C1CCN(S(=O)(=O)c2cnc[nH]2)CC1 33.7% [at 30 µM], CCN(Cc1ccccc1)C(=O)C1CCN(S(=O)(=O)CC(C)(C)C)CC1 17% [at 30 µM]

% ACh max response, active:
CCN(Cc1ccccc1C(F)(F)F)C(=O)C1(F)CCN(S(=O)(=O)c2ccc3[nH]ncc3c2)CC1 75.9%, CCN(C(=O)C1CCN(S(=O)(=O)c2ccc(OC)cc2)CC1)[C@H](C)c1ccccc1 91.8% [at 30 µM], CCN(Cc1cccc(F)c1)C(=O)C1CCN(S(=O)(=O)c2ccc3cn[nH]c3c2)CC1 84.8%, CCN(Cc1ccccc1)C(=O)C1CCN(S(=O)(=O)c2cccc(C#N)c2)CC1 61% [at 30 µM], CCN(Cc1ccccc1)C(=O)C1CCN(S(=O)(=O)c2ccc(C)cc2)CC1 73.7% [at 30 µM], CCN(Cc1ccccc1)C(=O)C1CCN(S(=O)(=O)c2ccc(N3CCOCC3)nc2)CC1 70% [at 30 µM], CCN(Cc1ccccc1)C(=O)C1CCN(S(=O)(=O)c2ccccc2)CC1 71.5% [at 30 µM]
